Measured values published in publication PMC4336329 (PLoS ONE, 2015).
Among all 310,000 compounds or so, about 14,000 (4.5%) showed an effect of 50% or more. Effects have a minus sign here. What follows is part of a selection rich in strong results, with near analogues and random picks from the rest.

target: human ether-à-go-go-related gene (hERG) potassium channel (human, UniProt Q12809); test: primary screen, population patch clamp on CHO cells stably expressing hERG; higher = less effect of the substance
Sequence (Q12809 whole entry, looked up): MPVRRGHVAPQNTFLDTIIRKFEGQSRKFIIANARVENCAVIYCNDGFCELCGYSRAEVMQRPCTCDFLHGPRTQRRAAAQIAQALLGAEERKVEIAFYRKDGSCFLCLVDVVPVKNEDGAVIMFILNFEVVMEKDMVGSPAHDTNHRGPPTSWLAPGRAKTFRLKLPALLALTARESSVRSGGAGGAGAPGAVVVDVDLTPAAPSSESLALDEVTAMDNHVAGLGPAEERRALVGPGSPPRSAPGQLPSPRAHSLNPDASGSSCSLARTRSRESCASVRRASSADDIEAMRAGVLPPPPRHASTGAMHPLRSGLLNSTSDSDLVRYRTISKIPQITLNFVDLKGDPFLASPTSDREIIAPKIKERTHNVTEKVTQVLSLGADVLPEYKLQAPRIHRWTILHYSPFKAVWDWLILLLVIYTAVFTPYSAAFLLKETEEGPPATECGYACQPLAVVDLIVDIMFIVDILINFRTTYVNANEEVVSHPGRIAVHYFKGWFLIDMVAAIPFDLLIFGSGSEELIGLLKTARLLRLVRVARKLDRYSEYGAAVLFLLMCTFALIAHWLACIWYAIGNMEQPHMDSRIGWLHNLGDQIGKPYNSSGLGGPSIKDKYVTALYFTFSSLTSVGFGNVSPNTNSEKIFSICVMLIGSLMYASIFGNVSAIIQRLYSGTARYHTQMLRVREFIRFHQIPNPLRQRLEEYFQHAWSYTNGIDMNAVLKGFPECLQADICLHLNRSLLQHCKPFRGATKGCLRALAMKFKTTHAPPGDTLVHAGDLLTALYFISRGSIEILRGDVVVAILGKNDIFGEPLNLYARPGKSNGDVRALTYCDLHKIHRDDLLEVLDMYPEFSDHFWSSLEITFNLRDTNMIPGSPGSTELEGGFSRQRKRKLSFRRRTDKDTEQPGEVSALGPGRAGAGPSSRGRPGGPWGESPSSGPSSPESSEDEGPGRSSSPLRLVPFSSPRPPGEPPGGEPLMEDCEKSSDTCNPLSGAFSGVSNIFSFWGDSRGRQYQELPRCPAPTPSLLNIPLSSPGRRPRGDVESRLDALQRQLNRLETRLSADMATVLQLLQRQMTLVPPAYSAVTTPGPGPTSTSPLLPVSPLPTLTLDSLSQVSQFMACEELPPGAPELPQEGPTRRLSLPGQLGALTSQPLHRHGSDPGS
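Note: peak tail current of the secondary pulse compared with the same well before compound.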

Row | SMILES | hERG current change (%, negative = inhibition) at 10uM [%]
1 | COc1ccc(CCNC(=O)C2CCN(C(=O)c3ccc(Cl)cc3)CC2)cc1OC | 2.77
2 | CN(C)C(=O)c1nc2ccc(Cl)cn2c1CN1CCCC(OCc2cccnc2)C1 (stereo not shown) | -57.9
3 | Cc1ccc(S(=O)(=O)N(C)C)cc1NC(=O)C(C)OC(=O)C1CCCC1 (stereo not shown) | -61.2
4 | CCN(C(=O)CSc1ccc2c(c1)OCCO2)C1CCS(=O)(=O)C1 (stereo not shown) | 9.65
5 | Cc1ccc(C(=O)Nc2cccnc2)cc1Cl | 4.54
6 | CCOC(=O)c1cnc2ccccc2c1NCCO | -34.8
7 | Cc1ccccc1C(=O)NC(=S)NCC1CCCO1 (stereo not shown) | 12
8 | Cc1occc1-c1nnc(SCC(=O)NC(C)(C)C)n1C(C)c1ccccc1 (stereo not shown) | -11.8
9 | COc1ccc(CN(C2CCCC2)S(=O)(=O)c2ccc(-n3cnnn3)cc2)cc1OC | -64
10 | CC1CCN(C(=O)C2CCN(CC(C)c3ccccc3)CC2)CC1.O=C(O)C(=O)O (stereo not shown) | -13.5
11 | O=C(Nc1ccccc1)C1CCN(C(=O)c2ccc(Br)cc2)CC1 | -59.3
12 | CN=c1sc2ccccc2n1CC(O)c1ccccc1 (stereo not shown) | -21.4
13 | CC1(C)SC(=S)N(NC(=O)Nc2ccccc2)C1N(O)C(=O)Nc1ccccc1 (stereo not shown) | 12.7
14 | Cc1ccc(S(=O)(=O)NCCNC(=O)c2ccccc2)cc1 | 12.4
15 | O=C(CN1CCN(C(=O)c2ccco2)CC1)Nc1cc(C(F)(F)F)ccc1Cl | -63.6
16 | Cc1cccc(N2CCN(C(=O)CSCc3c(C)noc3C)CC2)c1C | -14.9
17 | CCOC(=O)C1(CCCc2ccccc2)CCN(C(=O)C(C)n2cncn2)CC1 (stereo not shown) | -29
18 | CCCCCOc1ccc(CSc2ncn[nH]2)cc1 | -17.4
19 | CS(=O)(=O)Nc1ccc(C2=NN(C(=O)c3ccco3)C(c3ccccc3)C2)cc1 (stereo not shown) | -77.6
20 | COc1cc(NC(=S)NCc2cccnc2)c(OC)cc1Cl | -27.9
21 | O=C(c1ccc(F)cc1)C1CCN(S(=O)(=O)c2ccccc2)CC1 | -43.1
22 | CCCN1C2CCCC1CC(NC(=O)c1ccccc1)C2 (stereo not shown) | -18.9
23 | COc1ccc(C(=O)N/N=C/c2ccc(N3CCOCC3)s2)cc1OC | 11.6

Row | SMILES | hERG current change (%, negative = inhibition) at 10uM [%]
24 | CC(C)c1ccc(NC(=O)C2CCC(CNC(=O)[C@@H]3Cc4ccccc4CN3)CC2)cc1 (stereo partly shown) | 9.65
25 | O=C(/C=C/c1ccc(NC(=O)c2ccccc2-c2ccccc2C(=O)O)cc1)c1ccccc1 | 25.7
26 | COc1cc(C(=O)NCCOc2cc(C)cc(C)c2)c(Br)c(OC)c1OC | -18.4
27 | CCS(=O)(=O)N1CCC(C(=O)Nc2cccc(F)c2)CC1 | -6.51
28 | COc1ccc(CN2CCC(=O)N([C@H](CO)Cc3ccccc3)CC2)cc1 | -2.16
29 | O=C(N/N=C/c1coc2ccccc2c1=O)c1ccccc1Br | -0.324
30 | CS(=O)(=O)N(CC(=O)NCc1cccnc1)Cc1ccc(Cl)cc1 | -30.1
31 | Cc1ccc(NC(=O)c2cc(CC(C)C)nc3ccccc23)cc1 | 11
32 | NC1=NC[C@H](Cc2ccccc2)N1CCc1cccc(F)c1 | 6.16
33 | Br.C=CCN1C(c2ccc(Br)cc2)=CS/C1=C(/C#N)c1nnc(N2CCOCC2)n1-c1ccccc1 | -13.4
34 | CCCC(C)NC(=O)C1CC(=O)N(CCc2ccc(F)cc2)C1 (stereo not shown) | 9.07
35 | CC(C)(C)NC(=O)CN(C(=O)C1CSC(=O)C1)c1ccccc1F (stereo not shown) | -0.923
36 | Cc1ccc(-n2cc3ccc([N+](=O)[O-])cc3n2)cc1 | 5.28
37 | Cc1cc(C)c2c(CN3CCN(C)CC3)cc(=O)oc2c1 | -73.3
38 | O=C(CCc1nnc2ccc(N3CCC4(CC3)OCCO4)nn12)Nc1ccc(F)cc1 | -40.2
39 | O=C(CSc1nc2ccc([N+](=O)[O-])cc2[nH]1)c1ccc(Cl)cc1 | 12.1
40 | CCN1CCN(c2cc(C)c3cc(NC(=S)N4CCOCC4)ccc3n2)CC1 | -23.4
41 | COCc1cc(CN2CCCC(C(=O)Nc3cccc(-n4cnnn4)c3)C2)ccc1OC (stereo not shown) | -6.58
42 | Cc1csc(CN(C)C(=O)CC2C(=O)NCCN2Cc2ccc(F)c(F)c2)n1 (stereo not shown) | 6.02
43 | CN(C)CC/C=C1/c2ccccc2Sc2ccc(Cl)cc21.Cl | -56.8
44 | CC(C)(C)NC(=O)C(c1ccco1)N(C(=O)Cn1nnc(-c2ccc(F)cc2)n1)c1ccccc1 (stereo not shown) | -17.5
45 | O=C(NCCCN1CCCCC1)c1ccc(CS(=O)c2ccc(F)cc2)o1 (stereo not shown) | -0.35
46 | CCOC(=O)c1sc2ncnc(N3CCN(CC)CC3)c2c1C | -63.9
